Compounds without any hit were thinned out: in the full panel of roughly 83,000, 20% have a hit.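 Results are percent growth after 48 hours of single-concentration exposure. 100 means growth as in untreated cells, lower positive values show inhibition; negative values down to -100 show cell death.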 Unmarked numbers belong to inactive results. Calls of active or inactive are those of the source. How the source made its calls: active means growth percent below 10; inactive means the rest.

What all share (assay): NCI-60 one-dose screen, 48 h (100 = growth as untreated, 0 = no growth, -100 = all killed)
Common to all, as to details: 10 µM unless noted

Experiment [1] concerns SR leukemia.
Experiment [2] concerns RPMI-8226 leukemia.
The test system of experiment [3] is OVCAR-8 ovarian.
Experiment [4] has as its system OVCAR-5 ovarian.
Experiment [5] relates to OVCAR-4 ovarian.
The subject of experiment [6] is SK-OV-3 ovarian.
For experiment [7], the system named is IGROV1 ovarian.
Experiment [8] concerns OVCAR-3 ovarian.
The test system of experiment [9] is HS 578T breast.
For experiment [10], the system named is NCI/ADR-RES ovarian.

`CCOC(=O)c1ccc(NC2=C(Cl)C(=O)c3nc(C)ccc3C2=O)cc1`: the growth in experiment [1] is 22.6%; in [2], 4.69% (active); in experiment [3], 68.4%; in experiment [4], 91.5%; in experiment [5], -62.7% (active); in experiment [6] it was 94.4%. Further, the growth in [7] was 7.95% (active); in experiment [8], -18.8% (active); in experiment [9], 50.2%; in experiment [10], 45.9%.
Turning to `CC(=O)Nc1ccccc1-c1nc2ccccc2s1`, the growth in experiment [1] was 110%; in experiment [2], 113%; in [3], 103%; in [4], 102%; in experiment [5], 97.4%; in [6] it was 108%. The growth was 101% in [7], 112% in [8], 106% in experiment [9] and 98.5% in [10].
Turning to `CNCCN(C)c1ccc(Nc2cc(NC3CC3)n3ncc(C#N)c3n2)cc1NC(C)=O`, the growth is 6.13% (active) in experiment [1]; 12.2% in [2]; 21.7% in [3]; 7.68% (active) in [4]; 2.94% (active) in experiment [5]; -13.6% (active) in experiment [6]. Also, the growth in experiment [7] is -18.3% (active); in [8], -16.9% (active); in [9] it was -19% (active); in experiment [10] it was 45.5%.
`O=C(CCCCCCNC(=O)C(O)(O)C(F)(F)F)Nc1nc2ccccc2s1`: the growth was 16.7% in [1]; 13.5% in [2]; 8.26% (active) in experiment [3]; 1.89% (active) in [4]; 35.9% in [5]; -26.3% (active) in experiment [6]. The growth in experiment [7] was -3.25% (active); in experiment [8] it was -38.8% (active); in [9] it was 12.5%; in [10], 1.87% (active).
For the compound `C=C(C)[C@@H]1CC[C@]2(C(=O)O)CC[C@]3(C)[C@H](CC[C@@H]4[C@@]5(C)C/C(=C/c6ccccn6)C(=O)C(C)(C)[C@@H]5CC[C@]43C)[C@@H]12`, the growth in experiment [1] was 29.1%; in [2], 13%; in experiment [3], 32%; in experiment [4], 82.4%; in experiment [5], 36.2%; in experiment [6], 70.4%. Further, the growth is 51.6% in [7], 40.8% in [8], 63.6% in [9] and 37.4% in [10].
In the case of `O=C(/C=C/c1cccc(F)c1)c1cccc(OCCCCOc2cccc(C(=O)/C=C/c3cccc(F)c3)c2)c1`, the growth in experiment [1] was 84.8%; in experiment [2] it was 8.56% (active); in [3], 104%; in experiment [4], 99.1%; in experiment [5], 106%; in experiment [6], 109%. For the same compound, the growth in experiment [7] was 103%; in experiment [8], 105%; in [9] it was 99.3%; in [10], 106%.
For the compound `C[C@]12CC[C@H]3[C@@H](CC=C4C[C@@H](O)CC[C@@]43C)[C@@H]1CC[C@@H]2[C@](C)(O)CCc1cccnc1`, the growth was 32.3% in experiment [1]; 33.1% in [2]; 62% in experiment [3]; 113% in [4]; 21.9% in [5]; 82.8% in experiment [6]. The growth in experiment [7] was 81.3%; in experiment [8], 65.7%; in experiment [9], 56%; in experiment [10], 65.9%.
In the case of `O=C(CSc1nnc(-c2cccs2)n1-c1ccccc1)Nc1ccccc1`, the growth in [1] was 61.3%; in [2] it was 99.7%; in experiment [3] it was 53.5%; in experiment [4] it was 96.7%; in experiment [5], 56.3%; in experiment [6] it was 80.1%. Also, the growth in experiment [7] was 89.9%; in experiment [8], 84.2%; in experiment [9], 33.2%; in [10] it was 61.9%.
As for `O=C(CSc1nnc(-c2ccc(Cl)cc2)n1-c1ccccc1)Nc1ccccc1Cl`, the growth in experiment [1] is 20.5%; in experiment [2] it was 35.4%; in [3] it was 67.2%; in experiment [4], 81.3%; in [5] it was 8.39% (active); in [6] it was 125%. Also, the growth is 52.3% in experiment [7], 91.6% in experiment [8], 58.8% in experiment [9] and 54.8% in experiment [10].
For `CC1(C)CC[C@]23CC[C@]4(C)[C@H](CC[C@@H]5[C@@]6(C)CC[C@H](N)C(C)(C)[C@@H]6CC[C@]54C)[C@H]2[C@H]1OC3`, the growth in experiment [1] was -22.5% (active); in experiment [2], -24.1% (active); in experiment [3] it was 85.6%; in [4] it was 112%; in experiment [5], 96.7%; in [6], 101%. The growth was 69.9% in experiment [7], 70.2% in experiment [8], 94.4% in experiment [9] and 2.93% (active) in experiment [10].
Turning to `Cc1csc(/N=C(N)/N=C(\N)c2cccnc2)n1`, the growth in experiment [1] was 45.7%; in [2], 86.1%; in experiment [3], 89.7%; in experiment [4], 92.5%; in experiment [5], 98.9%; in experiment [6] it was 77.8%. Moreover, the growth was 67.9% in experiment [7], 66.7% in experiment [8], 78.8% in experiment [9] and 48.4% in experiment [10].
In the case of `COC(=O)c1ccc(NC2=C(Cl)C(=O)C(C)=C(C)C2=O)cc1`, the growth in experiment [1] was 13.6%; in experiment [2], 36.5%; in experiment [3], 77.9%; in [4], 90.9%; in experiment [5], 32.4%; in experiment [6] it was 86.2%. Moreover, the growth is 70.4% in experiment [7], 30.1% in experiment [8], 77.1% in [9] and 65.2% in [10].
Regarding `COc1ccc2[nH]cc(/C=N/Nc3ccnc4cc(Cl)ccc34)c2c1`, the growth in experiment [1] was -27.1% (active); in experiment [2], -62.8% (active); in experiment [3], -70% (active); in experiment [4], -100% (active); in [5], -100% (active); in [6], -95.6% (active). Moreover, the growth is -94.6% (active) in experiment [7], -82.1% (active) in experiment [8], -49.6% (active) in experiment [9] and -60.4% (active) in experiment [10].
For the compound `Clc1cccc(/C=N/Nc2nc(N/N=C/c3cccc(Cl)c3)nc(N3CCOCC3)n2)c1`, the growth in experiment [1] was 7.7% (active); in experiment [2], 38.8%; in experiment [3], 49.5%; in experiment [4] it was 95.5%; in experiment [5] it was 66.4%; in experiment [6] it was 130%. Besides, the growth in [7] is 50.7%; in experiment [8], 56.3%; in experiment [9], 67.5%; in experiment [10], 61.8%.
In the case of `OCC(Nc1ncnc2ccc(-c3cnc4cnccn34)cc12)c1ccccc1` (stereo not given), the growth in experiment [1] is 73.5%; in [2], 62.5%; in [3], 79.7%; in experiment [4], 83.8%; in [5] it was 63.7%; in [6] it was 80.9%. The growth in experiment [7] is 39.1%; in experiment [8], 71.9%; in experiment [9] it was 84.1%; in [10] it was 90.3%.
For the compound `Cn1ncc2ncc(-c3ccc4ncc(C#N)c(N5CCc6cc(F)c(Cl)cc65)c4c3)cc21`, the growth in experiment [1] was 22.3%; in [2], 35.8%; in [3], 38.8%; in [4], 47%; in experiment [5], 26.1%; in experiment [6], 15%. Moreover, the growth in [7] is -9.7% (active); in experiment [8], 29.8%; in experiment [9] it was -1.2% (active); in [10] it was 39.3%.
On to `CCCCN1C(=O)/C(=c2\sc3n(c2=O)C2C(NN=3)N(CC)C(=O)N2CC)c2cc(C)ccc21` (stereo not given), for which the growth in experiment [1] was 64.1%; in experiment [2], 99.8%; in experiment [3], 93%; in experiment [4] it was 96.1%; in [5], 97.2%; in experiment [6], 108%. Further, the growth in experiment [7] was 88.4%; in experiment [8], 102%; in experiment [9], 89.7%; in experiment [10], 81.9%.
In the case of `COc1cc(C(=O)c2cc(C(C)=O)c3c(C)cccn23)cc(OC)c1OC`, the growth is 96.5% in experiment [1]; 95.5% in experiment [2]; 106% in experiment [3]; 95.8% in experiment [4]; 90.8% in experiment [5]; 109% in [6]. The growth was 97.6% in [7], 115% in experiment [8], 90.7% in [9] and 97.9% in experiment [10].
Regarding `CC(=C(c1ccc(OCCN2CCCC2)cc1)c1ccc(OCCN2CCCC2)cc1)c1ccc(Cl)cc1`, the growth is -45.8% (active) in [1]; -54.8% (active) in experiment [2]; -6.74% (active) in experiment [3]; -16% (active) in [4]; -11.2% (active) in experiment [5]; 85.8% in [6]. The growth in experiment [7] is -50.7% (active); in [8], -20.8% (active); in experiment [9] it was -31.2% (active); in experiment [10], -12% (active).
`Cc1ccc(/C(N)=N/C(N)=N/c2nc3ccccc3s2)cc1`: the growth in [1] was 21.1%; in [2], 78.3%; in experiment [3], 78.8%; in [4] it was 111%; in experiment [5] it was 105%; in experiment [6] it was 134%. Besides, the growth is 67.3% in experiment [7], 106% in [8], 112% in [9] and 31.1% in experiment [10].
For the compound `N#Cc1c(-c2cccs2)cc(-c2cnccn2)nc1SCC(=O)N/N=C/c1ccc(Cl)cc1`, the growth in experiment [1] is 87.1%; in experiment [2] it was 97.6%; in experiment [3], 104%; in experiment [4] it was 112%; in [5], 105%; in experiment [6], 114%. Besides, the growth is 109% in experiment [7], 117% in experiment [8], 103% in [9] and 102% in experiment [10].
With `COc1ccc2sc(NC(=O)CCCCCCNC(=O)C(O)(O)C(F)(F)F)nc2c1`, the growth in experiment [1] was 12.5%; in experiment [2] it was 14.6%; in experiment [3] it was 2.54% (active); in [4] it was -0.588% (active); in [5] it was 27.7%; in experiment [6] it was -26.6% (active). The growth in experiment [7] was 0.233% (active); in experiment [8], -23.9% (active); in [9], 19.1%; in [10], 5.2% (active).
As for `CC(=O)C1=C(C)NC(NNc2ccccc2)=NC1c1ccc([N+](=O)[O-])cc1` (stereo not given), the growth in experiment [1] was 62.4%; in experiment [2], 92.4%; in [3], 91.1%; in experiment [4], 95.9%; in experiment [5] it was 84.3%; in experiment [6] it was 106%. For the same compound, the growth in [7] is 82.6%; in [8], 99.7%; in experiment [9], 99.6%; in [10], 91.4%.
In the case of `COC(=O)c1cccc(NC2=CC(=O)C(C)=C(C)C2=O)c1`, the growth is 45.5% in experiment [1]; 80.8% in experiment [2]; 87.9% in experiment [3]; 109% in experiment [4]; 24.3% in [5]; 105% in experiment [6]. In addition, the growth in experiment [7] is 89.5%; in experiment [8], 8.14% (active); in [9], 116%; in experiment [10] it was 87.2%.
`COc1cc2c3c(cc4c5c(ccc4c3c1OC)OCO5)N(CCN(C)C)C2=O`: the growth in [1] is -1.44% (active); in experiment [2], -21.7% (active); in [3] it was 9.28% (active); in experiment [4], -6.73% (active); in experiment [5], -4.27% (active); in [6] it was 2.24% (active). Further, the growth was -11.3% (active) in [7], 0.51% (active) in experiment [8], -8.56% (active) in experiment [9] and 4.67% (active) in experiment [10].
Consider `O=C(Nc1ccc(N=Cc2c(O)[nH]c3ccccc23)cc1)Nc1ccc(S(=O)(=O)Nc2ncccn2)cc1`, for which the growth in [1] was 96.4%; in [2], 107%; in experiment [3] it was 102%; in experiment [4] it was 130%; in [5] it was 101%; in experiment [6], 114%. Moreover, the growth in experiment [7] was 112%; in experiment [8] it was 117%; in experiment [9] it was 103%; in experiment [10] it was 106%.
